# Where two headings read alike, the source gives them in different places.
# Assays:
# CAMKK2 = tested on: CAMKK2; design: species or system human, MV4-11 + K-562 + COLO205 + SK-N-BE2 + OVCAR-8; settings: read-out: apparent Kd; compound concentrations: 100 nM and 1000 nM (sheet 'Samples'), CATDS: 3.10077731514018E-2; n = 1
# CLK1 = tested on: CLK1; design: species or system human, MV4-11 + K-562 + COLO205 + SK-N-BE2 + OVCAR-8; settings: read-out: apparent Kd, n = 1
# CLK4 = tested on: CLK4; design: species or system human, MV4-11 + K-562 + COLO205 + SK-N-BE2 + OVCAR-8; settings: read-out: apparent Kd; compound concentrations: 100 nM and 1000 nM (sheet 'Samples'), CATDS: 6.3001679315381406E-2; n = 1
# CSNK1D = tested on: CSNK1D; design: species or system human, MV4-11 + K-562 + COLO205 + SK-N-BE2 + OVCAR-8; settings: read-out: apparent Kd; compound concentrations: 100 nM and 1000 nM (sheet 'Samples'), CATDS: 3.1213203175664998E-2; n = 1
# EIF2AK1 = tested on: EIF2AK1; design: species or system human, MV4-11 + K-562 + COLO205 + SK-N-BE2 + OVCAR-8; settings: read-out: apparent Kd; compound concentrations: 100 nM and 1000 nM (sheet 'Samples'), CATDS: 3.5611911741364403E-2; n = 1
# FER = tested on: FER; design: species or system human, MV4-11 + K-562 + COLO205 + SK-N-BE2 + OVCAR-8; settings: read-out: apparent Kd; compound concentrations: 100 nM and 1000 nM (sheet 'Samples'), CATDS: 4.34234720684002E-2; n = 1
# GAK = tested on: GAK; design: species or system human, MV4-11 + K-562 + COLO205 + SK-N-BE2 + OVCAR-8; settings: read-out: apparent Kd; compound concentrations: 100 nM and 1000 nM (sheet 'Samples'), CATDS: 0.16140378921040499; n = 1
# IGF1R = tested on: IGF1R; design: species or system human, MV4-11 + K-562 + COLO205 + SK-N-BE2 + OVCAR-8; settings: read-out: apparent Kd; compound concentrations: 100 nM and 1000 nM (sheet 'Samples'), CATDS: 3.6183356665864301E-2; n = 1
# INSR = tested on: INSR; design: species or system human, MV4-11 + K-562 + COLO205 + SK-N-BE2 + OVCAR-8; settings: read-out: apparent Kd; compound concentrations: 100 nM and 1000 nM (sheet 'Samples'), CATDS: 4.1283599015515197E-2; n = 1
# MAPK10 = tested on: MAPK10; design: species or system human, MV4-11 + K-562 + COLO205 + SK-N-BE2 + OVCAR-8; settings: read-out: apparent Kd; compound concentrations: 100 nM and 1000 nM (sheet 'Samples'), CATDS: 0.121038756107581; n = 1
# MAPK8 = tested on: MAPK8; design: species or system human, MV4-11 + K-562 + COLO205 + SK-N-BE2 + OVCAR-8; settings: read-out: apparent Kd; compound concentrations: 100 nM and 1000 nM (sheet 'Samples'), CATDS: 0.11476451358793401; n = 1
# MAPK9 = tested on: MAPK9; design: species or system human, MV4-11 + K-562 + COLO205 + SK-N-BE2 + OVCAR-8; settings: read-out: apparent Kd; compound concentrations: 100 nM and 1000 nM (sheet 'Samples'), CATDS: 6.9052364835720206E-2; n = 1
# NUAK1 = tested on: NUAK1; design: species or system human, MV4-11 + K-562 + COLO205 + SK-N-BE2 + OVCAR-8; settings: read-out: apparent Kd; compound concentrations: 100 nM and 1000 nM (sheet 'Samples'), CATDS: 3.4302390396245802E-2; n = 1
# PRKD2 = tested on: PRKD2; design: species or system human, MV4-11 + K-562 + COLO205 + SK-N-BE2 + OVCAR-8; settings: read-out: apparent Kd; compound concentrations: 100 nM and 1000 nM (sheet 'Samples'), CATDS: 3.5974174305942498E-2; n = 1
# PRKD3 = tested on: PRKD3; design: species or system human, MV4-11 + K-562 + COLO205 + SK-N-BE2 + OVCAR-8; settings: read-out: apparent Kd; compound concentrations: 100 nM and 1000 nM (sheet 'Samples'), CATDS: 3.1846341330559601E-2; n = 1
# PTK2B = tested on: PTK2B; design: species or system human, MV4-11 + K-562 + COLO205 + SK-N-BE2 + OVCAR-8; settings: read-out: apparent Kd; compound concentrations: 100 nM and 1000 nM (sheet 'Samples'), CATDS: 8.6310597132222E-2; n = 1
# PTK2 = tested on: PTK2; design: species or system human, MV4-11 + K-562 + COLO205 + SK-N-BE2 + OVCAR-8; settings: read-out: apparent Kd; compound concentrations: 100 nM and 1000 nM (sheet 'Samples'), CATDS: 5.1603916843062203E-2; n = 1
# Q6ZSR9 = Q6ZSR9 (human, UniProt Q6ZSR9); design: species or system MV4-11 + K-562 + COLO205 + SK-N-BE2 + OVCAR-8; settings: read-out: apparent Kd; compound concentrations: 100 nM and 1000 nM (sheet 'Samples'), CATDS: 3.1507778196600798E-2; n = 1
# RPS6KA1 = tested on: RPS6KA1; design: species or system human, MV4-11 + K-562 + COLO205 + SK-N-BE2 + OVCAR-8; settings: read-out: apparent Kd; compound concentrations: 100 nM and 1000 nM (sheet 'Samples'), CATDS: 3.19128363140119E-2; n = 1
# TNK1 = tested on: TNK1; design: species or system human, MV4-11 + K-562 + COLO205 + SK-N-BE2 + OVCAR-8; settings: read-out: apparent Kd; compound concentrations: 100 nM and 1000 nM (sheet 'Samples'), CATDS: 0.144330390511521; n = 1
# TTK = tested on: TTK; design: species or system human, MV4-11 + K-562 + COLO205 + SK-N-BE2 + OVCAR-8; settings: read-out: apparent Kd; compound concentrations: 100 nM and 1000 nM (sheet 'Samples'), CATDS: 8.7899385258393206E-2; n = 1
# CDC42BPG = tested on: CDC42BPG; design: species or system human, MV4-11 + K-562 + COLO205 + SK-N-BE2 + OVCAR-8; settings: read-out: apparent Kd; compound concentrations:100 nM and 1000 nM (sheet 'Samples'); n = 1
# FLT4 = tested on: FLT4; design: species or system human, MV4-11 + K-562 + COLO205 + SK-N-BE2 + OVCAR-8; settings: read-out: apparent Kd; compound concentrations:100 nM and 1000 nM (sheet 'Samples'); n = 1
# MAP3K1 = tested on: MAP3K1; design: species or system human, MV4-11 + K-562 + COLO205 + SK-N-BE2 + OVCAR-8; settings: read-out: apparent Kd; compound concentrations:100 nM and 1000 nM (sheet 'Samples'); n = 1
# MAP4K5 = tested on: MAP4K5; design: species or system human, MV4-11 + K-562 + COLO205 + SK-N-BE2 + OVCAR-8; settings: read-out: apparent Kd; compound concentrations:100 nM and 1000 nM (sheet 'Samples'); n = 1
# STK10 = tested on: STK10; design: species or system human, MV4-11 + K-562 + COLO205 + SK-N-BE2 + OVCAR-8; settings: read-out: apparent Kd; compound concentrations:100 nM and 1000 nM (sheet 'Samples'); n = 1
# CAMK4 = tested on: CAMK4; design: species or system human, MV4-11 + K-562 + COLO205 + SK-N-BE2 + OVCAR-8; settings: read-out: apparent Kd; compound concentrations:100 nM and 1000 nM (sheet 'Samples'); n = 1
# CDK4 = tested on: CDK4; design: species or system human, MV4-11 + K-562 + COLO205 + SK-N-BE2 + OVCAR-8; settings: read-out: apparent Kd; compound concentrations:100 nM and 1000 nM (sheet 'Samples'); n = 1
# CDKL5 = tested on: CDKL5; design: species or system human, MV4-11 + K-562 + COLO205 + SK-N-BE2 + OVCAR-8; settings: read-out: apparent Kd; compound concentrations:100 nM and 1000 nM (sheet 'Samples'); n = 1
# GSK3A = tested on: GSK3A; design: species or system human, MV4-11 + K-562 + COLO205 + SK-N-BE2 + OVCAR-8; settings: read-out: apparent Kd; compound concentrations:100 nM and 1000 nM (sheet 'Samples'); n = 1
# GSK3B = tested on: GSK3B; design: species or system human, MV4-11 + K-562 + COLO205 + SK-N-BE2 + OVCAR-8; settings: read-out: apparent Kd; compound concentrations:100 nM and 1000 nM (sheet 'Samples'); n = 1
# ICK = tested on: ICK; design: species or system human, MV4-11 + K-562 + COLO205 + SK-N-BE2 + OVCAR-8; settings: read-out: apparent Kd; compound concentrations:100 nM and 1000 nM (sheet 'Samples'); n = 1
# MERTK = tested on: MERTK; design: species or system human, MV4-11 + K-562 + COLO205 + SK-N-BE2 + OVCAR-8; settings: read-out: apparent Kd; compound concentrations:100 nM and 1000 nM (sheet 'Samples'); n = 1
# PRKCA = tested on: PRKCA; design: species or system human, MV4-11 + K-562 + COLO205 + SK-N-BE2 + OVCAR-8; settings: read-out: apparent Kd; compound concentrations:100 nM and 1000 nM (sheet 'Samples'); n = 1
# PRKCB = tested on: PRKCB; design: species or system human, MV4-11 + K-562 + COLO205 + SK-N-BE2 + OVCAR-8; settings: read-out: apparent Kd; compound concentrations: 100 nM and 1000 nM (sheet 'Samples'), CATDS: 6.3755563095046694E-2; n = 1
# PRKCD = tested on: PRKCD; design: species or system human, MV4-11 + K-562 + COLO205 + SK-N-BE2 + OVCAR-8; settings: read-out: apparent Kd; compound concentrations:100 nM and 1000 nM (sheet 'Samples'); n = 1
# PRKCQ = tested on: PRKCQ; design: species or system human, MV4-11 + K-562 + COLO205 + SK-N-BE2 + OVCAR-8; settings: read-out: apparent Kd; compound concentrations:100 nM and 1000 nM (sheet 'Samples'); n = 1
# RPS6KA6 = tested on: RPS6KA6; design: species or system human, MV4-11 + K-562 + COLO205 + SK-N-BE2 + OVCAR-8; settings: read-out: apparent Kd; compound concentrations:100 nM and 1000 nM (sheet 'Samples'); n = 1
# RPS6KB1 = tested on: RPS6KB1; design: species or system human, MV4-11 + K-562 + COLO205 + SK-N-BE2 + OVCAR-8; settings: read-out: apparent Kd; compound concentrations:100 nM and 1000 nM (sheet 'Samples'); n = 1
# Sequence of Q6ZSR9 (Q6ZSR9 whole entry, looked up): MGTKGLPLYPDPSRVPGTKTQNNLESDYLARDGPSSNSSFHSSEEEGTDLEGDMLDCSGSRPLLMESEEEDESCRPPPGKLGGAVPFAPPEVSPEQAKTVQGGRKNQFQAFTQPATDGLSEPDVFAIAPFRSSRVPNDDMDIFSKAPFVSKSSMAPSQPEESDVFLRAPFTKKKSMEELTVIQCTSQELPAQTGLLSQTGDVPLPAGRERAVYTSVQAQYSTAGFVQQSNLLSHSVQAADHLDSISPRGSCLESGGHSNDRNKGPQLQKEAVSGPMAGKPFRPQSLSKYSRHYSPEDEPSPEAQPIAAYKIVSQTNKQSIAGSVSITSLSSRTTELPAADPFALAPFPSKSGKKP
smiles,measurement,setting,value
COc1cc(N2CCN(C(C)C)CC2)ccc1Nc1nc(Nc2ccc(F)cc2C(N)=O)c2cc[nH]c2n1 [GSK1220512A],potency estimated from few doses,CAMKK2,2210 nM
same,potency estimated from few doses,"CLK1; compound concentrations: 100 nM and 1000 nM (sheet 'Samples'), CATDS: 5.1220055062038403E-2",361 nM
same,potency estimated from few doses,CLK4,213 nM
same,potency estimated from few doses,CSNK1D,2140 nM
same,potency estimated from few doses,EIF2AK1,1180 nM
same,potency estimated from few doses,FER,587 nM
same,potency estimated from few doses,GAK,38 nM
same,potency estimated from few doses,IGF1R,1110 nM
same,potency estimated from few doses,INSR,691 nM
same,potency estimated from few doses,MAPK10,59.2 nM
same,potency estimated from few doses,MAPK8,64.7 nM
same,potency estimated from few doses,MAPK9,172 nM
same,potency estimated from few doses,NUAK1,1380 nM
same,potency estimated from few doses,PRKD2,1130 nM
same,potency estimated from few doses,PRKD3,1930 nM
same,potency estimated from few doses,PTK2B,108 nM
same,potency estimated from few doses,PTK2,354 nM
same,potency estimated from few doses,Q6ZSR9,2040 nM
same,potency estimated from few doses,RPS6KA1,1910 nM
same,potency estimated from few doses,TNK1,44.9 nM
same,potency estimated from few doses,TTK,104 nM
COc1cc2ncn(-c3cc(O[C@@H](C)c4ccccc4Cl)c(C(N)=O)s3)c2cc1OC [GSK237700A],potency estimated from few doses,CDC42BPG,2140 nM
same,potency estimated from few doses,FLT4,1530 nM
same,potency estimated from few doses,MAP3K1,1500 nM
same,potency estimated from few doses,MAP4K5,2080 nM
same,potency estimated from few doses,STK10,1820 nM
Cl.Cn1cc(C2=C(c3cn(CCCN)c4ccccc34)C(=O)NC2=O)c2ccccc21 [RO0317549-002],potency estimated from few doses,CAMK4,1430 nM
same,potency estimated from few doses,CDK4,1650 nM
same,potency estimated from few doses,CDKL5,2060 nM
same,potency estimated from few doses,CLK1; compound concentrations:100 nM and 1000 nM (sheet 'Samples'),1850 nM
same,potency estimated from few doses,GSK3A,136 nM
same,potency estimated from few doses,GSK3B,115 nM
same,potency estimated from few doses,ICK,109 nM
same,potency estimated from few doses,MERTK,1370 nM
same,potency estimated from few doses,PRKCA,117 nM
same,potency estimated from few doses,PRKCB,606 nM
same,potency estimated from few doses,PRKCD,93.3 nM
same,potency estimated from few doses,PRKCQ,566 nM
same,potency estimated from few doses,RPS6KA6,44.1 nM
same,potency estimated from few doses,RPS6KB1,1180 nM
